# The campaign covered roughly 340,000 compounds. About 1,000 (0.29%) were called active. The sample holds actives, similar compounds and a random draw of the others, so the mix is not that of the screen.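 How the source made its calls: active means fluorescence-ratio B-score plate-corrected deviation score at least 3 library SD below zero, with starting fluorescence score within 5 deviations; inactive means the rest.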
# Molecular target: Anoctamin-1 (Mus musculus) (UniProt Q8BHY3)
# Experiment: TMEM16A chloride channel activators or potentiators, primary screen, cell-based, HTS (AID 623877);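 on B-score: channel opened by trigger with iodide after compound preincubation; score built on the fluorescence ratio of max minus min over baseline; more negative score means more quench and so TMEM16A activation or potentiation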
# Conditions: HEK293 TMEM16A/YFP-H148Q/I152L, iodide quench fluorescence, at 10 µM; active compounds read low
# Chain of Anoctamin-1 (Mus musculus) (Q8BHY3 whole entry, looked up): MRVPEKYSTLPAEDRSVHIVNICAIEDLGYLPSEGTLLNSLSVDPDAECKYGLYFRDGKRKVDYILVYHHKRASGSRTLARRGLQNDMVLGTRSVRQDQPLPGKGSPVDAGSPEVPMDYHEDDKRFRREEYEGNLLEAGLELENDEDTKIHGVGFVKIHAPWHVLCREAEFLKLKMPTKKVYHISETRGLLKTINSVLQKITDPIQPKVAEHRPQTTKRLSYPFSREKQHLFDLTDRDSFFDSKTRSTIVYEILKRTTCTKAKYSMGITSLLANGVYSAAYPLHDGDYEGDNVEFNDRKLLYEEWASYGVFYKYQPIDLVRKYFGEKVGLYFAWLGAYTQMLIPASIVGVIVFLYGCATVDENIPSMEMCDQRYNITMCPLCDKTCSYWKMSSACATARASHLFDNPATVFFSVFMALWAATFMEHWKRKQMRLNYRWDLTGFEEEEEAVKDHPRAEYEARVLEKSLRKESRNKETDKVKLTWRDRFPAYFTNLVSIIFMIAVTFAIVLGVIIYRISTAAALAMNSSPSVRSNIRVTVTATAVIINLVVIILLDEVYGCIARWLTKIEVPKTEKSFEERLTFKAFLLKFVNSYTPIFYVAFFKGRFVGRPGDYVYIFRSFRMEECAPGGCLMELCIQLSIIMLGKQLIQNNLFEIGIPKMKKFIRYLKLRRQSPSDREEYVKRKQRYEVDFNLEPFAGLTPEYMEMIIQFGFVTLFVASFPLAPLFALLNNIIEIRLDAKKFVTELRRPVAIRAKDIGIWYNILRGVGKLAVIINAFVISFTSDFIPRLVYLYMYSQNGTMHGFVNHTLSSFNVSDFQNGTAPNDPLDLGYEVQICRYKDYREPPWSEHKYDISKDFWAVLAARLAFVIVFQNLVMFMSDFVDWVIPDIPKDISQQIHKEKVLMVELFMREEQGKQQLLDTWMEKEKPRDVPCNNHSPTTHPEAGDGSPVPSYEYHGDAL
row,SMILES,B-score
1,Cc1ccc(NS(=O)(=O)c2ccc3c(c2)oc(=O)n3C)c(C)c1,inactive
2,COc1cc(NC(=S)NCc2ccc(S(N)(=O)=O)cc2)cc(OC)c1,inactive
3,COc1ccc(CN2C(=O)C(C)S/C2=N/N=C/c2ccco2)cc1 (stereo not given),inactive
4,Cc1c(C(=O)NC(=S)NCc2cccnc2)oc2ccccc12,-24.9 (active)
5,O=C(C[n+]1cc(Br)cc2ccccc21)c1ccc(F)cc1,inactive
6,C/C=C/C(=O)OCc1csc(CC(=O)Nc2ccccc2C)n1,inactive
7,Nc1nc(NC(=O)/C=C/c2ccccc2)nn1-c1ccccc1,inactive
8,CN(C)S(=O)(=O)c1ccc(C(=O)NCCN=C2NS(=O)(=O)c3ccccc32)cc1,inactive
9,COc1ccc(NC(=O)Cn2nnc(C(=O)NCCc3ccc(OC)c(OC)c3)c2N)cc1,inactive
10,COc1ccc(Cl)cc1C(=O)NNC(=O)c1nc2nc(C)cc(C)n2n1,inactive
11,COc1ccc(-c2ccnc(SCC(=O)N3CCOCC3)n2)cc1,inactive
12,C=CC[C@H](CC(=O)N(CCO)Cc1ccccc1)C(=O)N[C@@H](COC(=O)[C@@H](CC=C)Cc1ccc(F)cc1)Cc1ccccc1,inactive
13,O=C1c2cccc3cccc(c23)N1CN1CCN(c2ccccn2)CC1,inactive
14,Cc1ccc(NC(=O)CSc2nc(CSc3ccc(C)cc3)cc(=O)[nH]2)cc1,-12.6 (active)
15,CCCC(C(=O)n1nc(C)cc1C)C(NS(=O)(=O)c1ccc(C)cc1)c1ccccc1 (stereo not given),-8.83 (active)
16,C=CCN(CC=C)CCOc1ccccc1[N+](=O)[O-],inactive
17,COc1ccc(CCCc2nnc(SCc3nc4ccccc4c(=O)[nH]3)n2C)cc1,inactive
18,Cc1ccc(CSCC(=O)N(C)CC(=O)Nc2ccc(C)cc2)cc1,inactive
19,COc1ccc(NC(=O)CSc2nc(NS(=O)(=O)c3ccc(C)cc3)cc(=O)[nH]2)cc1,inactive
20,Cn1c(=O)n(C)c2cc(S(=O)(=O)N3CCCc4ccccc43)ccc21,inactive
21,O=C1c2ccccc2C(=O)N1CCCCCCN1C(=O)c2ccccc2C1=O,inactive
22,O=C(c1ccc(Cl)c(S(=O)(=O)N2CCCCC2)c1)N1CCCCCC1,inactive

row,SMILES,B-score
1,CCOC(=O)CNC(=O)CN1C(=O)CCSc2ccccc21,inactive
2,C#CCOCCOCCOCCNc1nc(N2CCN(C(=O)CCCCCCCCCCNC(=O)[C@H](CCCCN)n3cc(C)nn3)CC2)nc(N2CCN(C(=O)CCCCCCCCCCNC(=O)[C@H](CO)n3cc(CCCSC)nn3)CC2)n1,-13.2 (active)
3,CC(=O)OCC1(O)CC23CCC4c5ccoc5CCC4(C)C2CCC1C3 (stereo not given),-17.2 (active)
4,CN(CCN1CCOCC1)Cc1nc(-c2ccc3c(c2)OCO3)no1,-6.61 (active)
5,Cc1cc(C)c2c(c1)cc(C)c1nnc(SCC(=O)Nc3cc(C)on3)n12,inactive
6,O=C(c1c(F)cccc1Cl)N1CCN(c2ccccn2)CC1,inactive
7,CCOc1ccc(N(CC(=O)NC2CCCCCC2)S(=O)(=O)c2c(C)[nH]c(=O)[nH]c2=O)cc1,inactive
8,O=C(COc1ccc(NC(=O)c2ccccc2[N+](=O)[O-])cc1)c1ccc(F)cc1,inactive
9,O=C(O)c1cccc2c1C(=O)N(C1CCCCC1)C2,inactive
10,Cc1ccc(OCCCC(=O)Nc2ccc3c(c2)OCCO3)cc1,inactive
11,CCN(CCCCOC(=O)c1ccc(OC)c(OC)c1)C(C)Cc1ccc(OC)cc1 (stereo not given),-9 (active)
12,CCOc1cc(/C=C2/N=C(c3ccc(C(C)(C)C)cc3)OC2=O)cc(Cl)c1OS(C)(=O)=O,inactive
13,Cc1cc(C)n2nc(C(=O)NC(C)(C)C)nc2n1,-4.58 (active)
14,O=C1C(=O)N(c2ccccc2)c2ccccc21,inactive
15,Cc1ccc(CCNC(=O)C2CCN(S(=O)(=O)N3CCCC3)CC2)cc1,inactive
16,CCOC(=O)c1ccccc1NC(=O)COC(=O)CCC(=O)N1CCOCC1,inactive
17,COc1cc(C)c(C)cc1S(=O)(=O)N1CCCc2ccccc21,-10.8 (active)
18,CN(C(=O)c1cccc(NC(=O)Cc2ccc(NC(=O)C3CCCN(C(=O)C4CCCC4)C3)cc2)c1)C1CCC1 (stereo not given),inactive
19,CCCSc1ncccc1C(=O)O,inactive
20,Cc1ccccc1NC(=O)c1nn(-c2ccc(F)c(F)c2)ccc1=O,inactive
21,CCOC(=O)CSc1nnc(CNC(=O)Cc2ccccc2)n1-c1ccccc1OC,inactive
22,COc1ccc(CNC(=O)CN(Cc2ccc(Cl)cc2)S(C)(=O)=O)cc1,inactive

row,SMILES,B-score
1,CC(=O)Oc1ccc(OC(C)=O)c2c1C1C=CC2CC1,inactive
2,CC(OC(=O)CCCc1c[nH]c2ccccc12)C(=O)Nc1ccc(S(N)(=O)=O)cc1 (stereo not given),inactive
3,C#CCOCCOCCOCCNc1nc(N2CCN(C(=O)[C@H](C(C)C)n3cc(CCO)nn3)CC2)nc(N2CCN(C(=O)[C@H]([C@@H](C)CC)n3cc(CCCN=C(N)N)nn3)CC2)n1,inactive
4,COc1ccc(S(=O)(=O)NC(C)C(=O)Nc2cccc([N+](=O)[O-])c2)cc1 (stereo not given),inactive
5,COCC1CCCN(Cc2nc(-c3ccc4c(c3)OCO4)no2)C1 (stereo not given),inactive
6,O=C(COC(=O)c1ccncc1)Nc1ccc2c(c1)OCO2,inactive
7,CC(=O)OC(C)C[N+](C)(C)C (stereo not given),-7.27 (active)
8,O=C(CN1CCCSc2ccccc21)N1CCN(S(=O)(=O)c2ccccc2)CC1,inactive
9,FC(F)(F)c1cccc(NC(=S)Nc2cccc(Cl)c2)c1,-5.69 (active)
10,CCOC(=O)c1c(/N=C/C2C(=O)CC(C)(C)CC2=O)sc(C)c1C,inactive
11,COC(=O)/C=C\C(=O)Nc1cccc([N+](=O)[O-])c1,-4.72 (active)
12,O=C1c2ccccc2S(=O)(=O)c2cc(N3CCN(c4ccccn4)CC3)ccc21,-5.73 (active)
13,CCC(C)n1[nH]c(=O)c2c(C)cc(C)nc21 (stereo not given),-6.98 (active)
14,O=C(CC(O)(C(F)(F)F)C(F)(F)F)Nc1ccc(Cl)c(Cl)c1,-12.9 (active)
15,CCCCN1CCNC1=S,inactive
16,Cc1ccccc1OCCC(=O)OCC(=O)NCCc1ccc(S(N)(=O)=O)cc1,inactive
17,COc1ccc(Cl)cc1NC(=O)Cn1nc(-c2ccc(C)cc2)n(C)c1=S,inactive
18,COc1ccc(NC(=S)Nc2ccc(S(N)(=O)=O)cc2)c(C)c1,-4.58 (active)
19,Nc1c(Cl)cc(-c2csc(N3CCCC3c3nc4cc(Cl)c(Cl)cc4n3CCOCCO)n2)cc1Cl (stereo not given),inactive
20,O=C(c1ccc2c(c1)C(=O)N(c1ccc(Cl)cc1)C2=O)N1CCN(c2ccccn2)CC1,inactive
21,CCC(NC(=O)C1CCCC1)c1ccc(C)cc1 (stereo not given),inactive
22,CC[C@@H]1CCCCc2ccccc2[C@@H](C(=O)C[C@H](O)CC(C)=O)OC1=O,inactive

row,SMILES,B-score
1,Nn1c(SCC(=O)NC2CCCc3ccccc32)nnc1C1CC1 (stereo not given),inactive
2,NC(=O)c1ccc(NC(=O)COC(=O)c2c3c(nc4ccccc24)/C(=C\c2ccc4c(c2)OCO4)CCC3)cc1,-6.02 (active)
3,CC(=O)C[C@H](O)CC(=O)[C@@H]1OC(=O)[C@@H](C)C/C=C\Cc2ccccc21,inactive
4,Nn1c(SCC(=O)NC(=O)NC2CCCC2)nnc1-c1ccccc1F,inactive
5,CC(=O)c1cc(NC(=O)c2ccccc2)c(=O)oc1/C=C/N(C)C,-6.65 (active)
6,O=C(CN1CCN(c2ccccc2O)CC1)NC(=O)NCc1ccccc1,inactive
7,O=C(CNc1ccccc1N1CCCC1=O)Nc1cc(Cl)ccc1-n1cncn1,inactive
8,CCNC(=O)NC(=O)C(C)OC(=O)c1cc(S(=O)(=O)N2CCCCCC2)ccc1OC (stereo not given),inactive
9,N#CCC(=O)N/N=C/c1ccc(SCC(=O)Nc2ccccc2)o1,inactive
10,O=c1oc2ccccc2c(=O)c2ccccc12,inactive
11,O=C(NCCN1CCOCC1)c1cccc(S(=O)(=O)Nc2ccc(F)cc2)c1,inactive
12,NS(=O)(=O)c1ccc(N=Cc2ccc(Br)s2)cc1,inactive
13,O=C(NCCCN1CCN(c2ccccc2F)CC1)C1CCC(=O)N1C1CCCCC1 (stereo not given),inactive
14,CCn1c(SCC(=O)Nc2ccccc2F)nc2c(c1=O)SC(C)C2 (stereo not given),inactive
15,NC(=O)N1CCCC1C(=O)Nc1ccc(Cl)c(Cl)c1 (stereo not given),inactive
16,Cn1nccc1NS(=O)(=O)c1ccc(F)cc1,inactive
17,COc1ccc(S(=O)(=O)N2CCCC2)c(C)c1C,inactive
18,CCCOc1ccc(Cn2c(O)cc(=O)[nH]c2=O)cc1,inactive
19,Cc1cc(C)n2nc(C(=O)N(C)C(c3ccccc3)c3ccccc3)nc2n1,inactive
20,COc1ccccc1N1CCN(C(=O)c2ccc(Cl)c(S(=O)(=O)N3CCCC3)c2)CC1,inactive
21,CCCCCC(=O)NC(=S)NNC(=O)c1ccc([N+](=O)[O-])cc1,inactive
22,CC(=O)OCC(COC(C)=O)OC(C)=O,inactive

row,SMILES,B-score
1,O=C(Cc1ccc(Br)cc1)NCCN1CCOCC1,inactive
2,Nc1nnc(SCC(=O)NC2CCCc3ccccc32)s1 (stereo not given),-16.7 (active)
3,Nc1ncnc2c1cnn2C1CC(O)C(CO)O1 (stereo not given),inactive
4,CC(C)N(Cc1nnc(-c2ccc(Cl)cc2)o1)C(=O)C1=COCCO1,inactive
5,O=S(=O)(NC(=S)Nc1ccccc1)c1ccc(F)cc1,inactive
6,C=CCC[C@H](Cc1ccc(F)cc1)C(=O)OC[C@H](C)NC(=O)[C@H](CC=C)CC(=O)N(CCO)Cc1ccccc1,inactive
7,Cc1ccc2nc(N3C(=O)C(O)=C(C(=O)c4ccco4)C3c3cccc(O)c3)sc2c1 (stereo not given),inactive
8,CC(C)(C)Nc1nc(-c2ccccn2)nc2ccccc12,inactive
9,O=C(O)C1CCN(C(=O)c2cc(F)cc3c2OCOC3)CC1,inactive
10,CCc1cccc(NC(=O)COC(=O)C2CCN(c3ccc(C(F)(F)F)cn3)CC2)c1,inactive
11,O=C(NCc1ccco1)C1CCCN(S(=O)(=O)c2ccccc2)C1 (stereo not given),inactive
12,Cc1ccc(S(=O)(=O)Nc2nc(C)cc(-n3nc(C)cc3C)n2)cc1,inactive
13,CC(C)c1nc2oc3c(N4CCN(C)CC4)ncnc3c2c2c1CCC2,inactive
14,O=C(NNC(=S)NC(=O)c1cn(-c2ccccc2)nc1-c1ccccc1)c1ccncc1,-5.25 (active)
15,Cc1ccccc1CSc1nnc(Cn2c(=O)sc3ccccc32)n1C,inactive
16,CCOC(=O)c1sc(/N=C/C2=C(O)CC(C)(C)CC2=O)c(C(=O)OCC)c1C,-35.4 (active)
17,CCCCSc1[nH]c(=O)c(C(=O)OCC)cc1C#N,inactive
18,COC(=O)Cc1c(-c2[nH]c3ccccc3c2CC(=O)OC)[nH]c2ccccc12,inactive
19,Cc1ccc(CN2CCN(Cc3ccccc3-c3ccco3)CC2CCO)o1 (stereo not given),inactive
20,O=C(NCCCc1ccccc1)c1cc(COc2c(F)cccc2F)on1,inactive
21,COc1cccc2c1OCC(CN1CCN(C3CCCCC3)C(CCO)C1)=C2 (stereo not given),inactive
22,CC1C(=O)NC(=O)C1c1ccccc1 (stereo not given),inactive
